According to PubChem BioAssay:
Where “and” joins values, the source holds several entries; their conditions need not be identical. Identical values can stand only once. Calls of active or inactive are those of the source. Rule as the data show it, unless noted: active = parasite load remaining mostly below about 12% (no sharp cut-off); inactive = mostly above about 10%. Peptide text beside a SMILES is read from it.

Key:
[1] = P. berghei load reduction in hepatocytes – cell-based, HepG2, luciferase luminescence, HepG2 viability, primary screen (AID 624349);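 also: 100% = mean of DMSO negative control wells on the same plate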; conditions: P. berghei liver stage in HepG2, luciferase luminescence, concentration not given here; parasite load remaining: stronger effect = lower value; viability: measured here: HepG2 viability without parasites
[2] = Wnt pathway potentiators raising nuclear beta-catenin – imaging, WNT3A-conditioned medium, mouse C2C12, NPC library, primary screen (AID 1117326; in the data active = nuclear beta-catenin stimulation mostly above about 4.2%, no sharp cut-off; inactive = mostly below about 10%; also: reference of the scale not given here); conditions: stronger effect = higher value
[3] = stimulators of insulin release from INS-1E, primary screen, cell-based, 5 mM glucose, NPC library (AID 1117329;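 active = compound raises insulin release from rat beta cells at 5 mM glucose, no numeric limit stated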; also: reference of the scale not given here); conditions: rat INS-1E insulin secretion, at 10 µM, stronger effect = higher value
[4] = growth inhibition of GSK3B-pretreated HCT116 cells – cell-based, CellTiter-Glo, 0.2 to 20 µM (AID 1117336;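 active = compounds lowering colon cancer cell viability after pretreatment blocking the GSK3B kinase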); conditions: HCT116 viability after GSK3B inhibitor, at 20 µM, stronger effect = higher value
[5] = inhibition of endothelial tube formation, primary screen, imaging, VEGF stimulated, CD31 staining, tube area, NPC library (AID 1117340;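 active = compound that reduces growth-factor-driven endothelial tube area in a mixed cell culture, no cutoff stated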); conditions: VEGF-stimulated ADSC/ECFC co-culture, at 10 µM, stronger effect = higher value
[6] = GLP1 release stimulators, primary, NCI-H716, NPC library (AID 1117341;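 active = compound raises GLP1 secretion from the human gut endocrine cells, with no numeric limit stated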; also: reference of the scale not given here); conditions: NCI-H716 cells, at 10 µM, stronger effect = higher value
[7] = HCT116 colon cancer cell growth inhibition, primary screen, CellTiter-Glo luminescence, NPC library (AID 1117342;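 active = compounds that lower survival of HCT116 colon cancer cells in the luminescence readout, no numeric limit stated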); conditions: at 20 µM (top of the series)
[8] = reduced SW480 viability measured with CellTiter-Glo, NPC library, primary (AID 1117343;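 active = compounds that lower viability of the colon cancer cells in the luminescence readout, with no numeric limit stated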); conditions: CellTiter-Glo luminescence; at 20 µM (top of the series)
[9] = NPC library primary testing for decreased DLD-1 cell viability via CellTiter-Glo (AID 1117346;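 active = compounds that lower survival of DLD-1 colon cancer cells in the luminescence readout, no cutoff given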); conditions: DLD-1 viability, CellTiter-Glo luminescence; at 20 µM (top of the series)
[10] = target: 6-phosphogluconate dehydrogenase, decarboxylating (Homo sapiens) (UniProt P52209); assay: inhibition of human phosphogluconate dehydrogenase – biochemical, recombinant enzyme, NADPH absorbance, primary screen (AID 1159550;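 active = at least 20% inhibition of 6-phosphogluconate dehydrogenase activity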); conditions: recombinant 6PGD, NADPH absorbance 341 nm; at 10 µM; stronger effect = higher value
Chain of 6-phosphogluconate dehydrogenase, decarboxylating (Homo sapiens) (P52209 whole entry, looked up): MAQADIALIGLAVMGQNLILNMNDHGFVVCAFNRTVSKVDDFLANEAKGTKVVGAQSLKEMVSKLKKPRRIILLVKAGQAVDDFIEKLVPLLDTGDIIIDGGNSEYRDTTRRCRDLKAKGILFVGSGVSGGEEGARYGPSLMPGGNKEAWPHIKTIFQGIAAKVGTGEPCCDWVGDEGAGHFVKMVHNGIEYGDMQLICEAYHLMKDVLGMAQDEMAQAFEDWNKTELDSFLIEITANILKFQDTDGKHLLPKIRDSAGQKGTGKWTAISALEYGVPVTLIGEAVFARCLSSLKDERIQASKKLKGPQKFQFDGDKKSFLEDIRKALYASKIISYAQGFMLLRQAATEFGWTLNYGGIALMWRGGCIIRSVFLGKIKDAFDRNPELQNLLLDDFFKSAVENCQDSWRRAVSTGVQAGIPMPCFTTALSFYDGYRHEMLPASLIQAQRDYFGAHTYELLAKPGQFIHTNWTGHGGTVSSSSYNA

| Structure (SMILES) | parasite load remaining [1] | viability [1] | nuclear beta-catenin stimulation ([2]; at 10 µM) | nuclear beta-catenin stimulation ([2]; stimulation, at 2 µM) | insulin secretion stimulation [3] | viability decrease [4] | tube area decrease [5] | GLP1 secretion stimulation [6] | inhibition of viability [7] | viability decrease (inhibition) [8] | viability decrease (inhibition) [9] | inhibition [10] |
| --- | --- | --- | --- | --- | --- | --- | --- | --- | --- | --- | --- | --- |
| Nc1ncnc2nc[nH]c12 | 110% (inactive) and 37.4% (inactive) | 91.6% and 128% | -2.6% (inactive) | -0.4% | -0.3% (inactive) | -4.6% (inactive) | -30.5% (inactive) | -1.7% (inactive) | -30.2% (inactive) | -59.6% (inactive) | -23.8% (inactive) | 2.63% (inactive) |
| CCCCC1C(=O)N(c2ccccc2)N(c2ccc(O)cc2)C1=O (centres undefined) | 75.4% (inactive) and 73.9% (inactive) and 45.8% (inactive) | 80.4% and 71.7% and 90.8% | 66.2% (active) | 2.3% | -0.2% (inactive) | 6.7% (inactive) | 50.3% (active) | 12.4% (inactive) | 57.7% (active) | 124% (active) | 101% (active) | -5.96% (inactive) |
| CN(Cc1cc(Br)cc(Br)c1N)C1CCCCC1 | 167% (inactive) and 46% (inactive) and 10.9% (inactive) | 89% and 109% and 68% | -0.1% (inactive) | -0.5% | 6.9% (inactive) | 87.5% (active) | 7.5% (inactive) | -1.6% (inactive) | 80.7% (active) | 125% (active) | 97.2% (active) | 16% (inactive) |
| CCCCC(CC)CN1CN(CC(CC)CCCC)CC(C)(N)C1 (centres undefined) | 136% (inactive) and 95.8% (inactive) and 66.4% (inactive) | 98.8% and 69.2% and 87.2% | -4.8% (inactive) | 3.6% | 6.1% (inactive) | 79.6% (active) | 16% (inactive) | 53.9% (active) | 102% (active) | 145% (active) | 105% (active) | -10.4% (inactive) |
| COc1ccc(-c2cc(C(F)F)nn2-c2ccc(S(N)(=O)=O)cc2)cc1F | 70.5% (inactive) | 97.2% | 4% (inactive) | 0.7% | -0.6% (inactive) | -65.6% (inactive) | 10.3% (inactive) | 5.7% (inactive) | 22.3% (inactive) | 6.3% (inactive) | 1.8% (inactive) | -12.8% (inactive) |
| O=C(N[C@H](CO)[C@H](O)c1ccc([N+](=O)[O-])cc1)C(Cl)Cl | 29.9% (inactive) and 25.5% (inactive) | 46.7% and 63% | -0.9% (inactive) | -0.3% | 1.8% (inactive) | -11.1% (inactive) | 12.5% (inactive) | -4.2% (inactive) | -1.7% (inactive) | -0.7% (inactive) | -7% (inactive) | 15.5% (inactive) |
| Cc1c(N(C)C)c(=O)n(-c2ccccc2)n1C | 18.2% (inactive) and 103% (inactive) and 38% (inactive) | 52.4% and 97.7% and 84.1% | 2.9% (inactive) | 0.6% | 0.4% (inactive) | -152% (inactive) | 8.4% (inactive) | -1.9% (inactive) | -13.5% (inactive) | -4.8% (inactive) | -6.4% (inactive) | 13.9% (inactive) |
| COC(=O)N/N=C/c1c[n+]([O-])c2ccccc2[n+]1[O-] | 174% (inactive) and 86.3% (inactive) and 64.3% (inactive) | 93.9% and 108% and 125% | 1.7% (inactive) | 5.8% | 1.9% (inactive) | 18.7% (inactive) | 22.2% (inactive) | 5.7% (inactive) | -3% (inactive) | -10.2% (inactive) | -4.9% (inactive) | 11.2% (inactive) |
| COc1cnc(NS(=O)(=O)c2ccc(N)cc2)nc1 | 75.1% (inactive) and 108% (inactive) and 64.2% (inactive) | 93.4% and 66.1% and 87.2% | 0.2% (inactive) | 2% | 1.9% (inactive) | -21.6% (inactive) | -5.6% (inactive) | 0.5% (inactive) | -7.43% (inactive) | 23.4% (inactive) | -14.6% (inactive) | -8.19% (inactive) |
| CC1CC(OC(=O)C(O)c2ccccc2)CC(C)(C)N1C (centres undefined) | 101% (inactive) | 101% | -1.4% (inactive) | -0.1% | 2.7% (inactive) | 3.6% (inactive) | 10.4% (inactive) | 2.1% (inactive) | 9.83% (inactive) | 17.1% (inactive) | 0.1% (inactive) | -25.4% (inactive) |
| COC(=O)[C@H](Cc1ccccc1)NC(=O)[C@@H](N)CC(=O)O (H-Asp-Phe-OMe) | 156% (inactive) and 74.6% (inactive) | 84.2% and 212% | 4.5% (inactive) | 1.1% | 2.8% (inactive) | -0.5% (inactive) | 6.5% (inactive) | 0.8% (inactive) | 5% (inactive) | -6.8% (inactive) | 9.55% (inactive) | 10.8% (inactive) |
| C=C1c2cccc(O)c2C(O)=C2C(=O)[C@]3(O)C(O)=C(C(N)=O)C(=O)[C@@H](N(C)C)[C@@H]3[C@@H](O)[C@H]12 | 89.4% (inactive) and 160% (inactive) and 38% (inactive) | 79.4% and 68.3% and 93.9% | 3.6% (inactive) | 2.7% | -1.8% (inactive) | -253% (inactive) | 9.7% (inactive) | 0.4% (inactive) | -0.33% (inactive) | -1.7% (inactive) | 58.4% (active) | 13.8% (inactive) |
